Source: PubChem BioAssay
The source made the active and inactive calls.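 How the source made its calls, unless noted: active means inhibition at or above 50% at 10 µM; inactive means inhibition below 50%.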

Columns and labels:
[1] = inhibitors of TNFa-induced NFkB p65 translocation, primary screen, imaging, HUVEC, MLSMR starter and 10KST1 sets (AID 438;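 active means inhibition above 20% together with a positive visual image hit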;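 further: compound added about 3h40 before a 20 min TNFalpha stimulation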;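 on inhibition: signal is the nuclear over cytoplasmic p65 intensity ratio per well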); conditions: HUVEC TNFa-induced p65 nuclear translocation; cell count: measured here: nuclei count (cytotoxicity indicator), at 2.08 µM; inhibition: at 2 µM, stronger effect = higher value, 0% TNFa-plus-vehicle, 100% no-TNFa wells
[2] = inhibitors of mutant huntingtin aggregation, primary screen, imaging, exon1htt(103Q)mCFP cells, high-content imaging (AID 483;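 active means visual image review flags a hit and inhibition of aggregation exceeds 20%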;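 further: compound exposure lasted 3 days before fixation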;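 on nuclei count: percent of the per-plate median nuclei count of sample wells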); conditions: exon1htt(103Q)mCFP cell line, aggregate imaging, at 2 µM; inhibition of aggregation: stronger effect = higher value; nuclei count: measured here: cell count, toxicity
[3] = inhibitors of E-selectin induction by TNFa, primary screen, imaging, HUVEC, immunofluorescence, MLSMR starter and 10KST1 sets (AID 487;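 active means visually confirmed hit in the image check and inhibition above 20%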;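 on inhibition: signal is fraction of cell area covered by stained E-selectin grains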;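 on nuclei count: 100% = median nuclei count of all wells on the same plate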); conditions: HUVEC TNFalpha-induced E-selectin immunofluorescence imaging, at 2 µM; inhibition: stronger effect = higher value; nuclei count: measured here: cell number, toxicity
[4] = biological target: Voltage-gated potassium channel subunit beta-2 (Rattus norvegicus) (UniProt P62483); assay: KvBeta enzyme negative modulators, primary screen, biochemical, NADPH fluorescence (AID 622;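 active means fluorescence slope higher than the sample average by over 3 SD, cut at about -0.22 in these data, passing the limit was not always enough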;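 further: slope of raw intensity against log time taken from 70 to 1610 s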); conditions: recombinant KvBeta, 4-cyanobenzaldehyde reduction, at 10 µM, stronger effect = higher value
[5] = biological target: Voltage-gated potassium channel subunit beta-2 (Rattus norvegicus) (UniProt P62483); assay: KvBeta positive modulators, primary screen, biochemical, NADPH fluorescence (AID 623;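 active means NADPH fluorescence slope more negative than the mean of all samples by about 3 SD, 99.7% confidence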;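 further: fluorescence intensity change per second fitted from 20 to 320 s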); conditions: Recombinant KvBeta, NADPH fluorescence decrease slope, 10 min; at 10 µM; stronger effect = lower value
[6] = biological target: Alpha-2C adrenergic receptor (Homo sapiens) (UniProt P18825); assay: modulators of alpha2C/GIRK thallium flux, primary screen, cell-based, HEK293 alpha2C/GIRK1/2 (AID 624;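 active means fluorescence slope after compound addition differing from the mean of all screened samples at 99.7% confidence, in either direction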;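 further: slope of fluorescence ratio to pre-addition baseline per second over 15 to 24 s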); conditions: thallium flux BTC fluorescence, at 10 µM, actives lie on both sides
[7] = inhibitors of Sendai virus-induced IRF3 signaling, primary screen, TLR/RLR signaling modifier project, cell-based, Sendai virus stimulus, luciferase, 10K MLSCN set (AID 602276); conditions: HEK293 RL24 IRF3 luciferase reporter, at 10 µM, stronger effect = higher value;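 further: firefly luciferase from ISG56 promoter only with Renilla not read in this screen; 0% = Sendai virus plus DMSO and 100% = medium plus DMSO without virus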
[8] = inhibitors of poly I:C-induced TLR3 signaling, primary screen, cell-based, poly I:C stimulus, luciferase, 10K MLSCN set (AID 602277;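 active means inhibition of the reporter signal at or above 50%; inactive means inhibition below 50%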); conditions: HEK293-TLR3 RL24 IRF3 luciferase reporter, at 10 µM, stronger effect = higher value

Alpha-2C adrenergic receptor (Homo sapiens), sequence (P18825 whole entry, looked up): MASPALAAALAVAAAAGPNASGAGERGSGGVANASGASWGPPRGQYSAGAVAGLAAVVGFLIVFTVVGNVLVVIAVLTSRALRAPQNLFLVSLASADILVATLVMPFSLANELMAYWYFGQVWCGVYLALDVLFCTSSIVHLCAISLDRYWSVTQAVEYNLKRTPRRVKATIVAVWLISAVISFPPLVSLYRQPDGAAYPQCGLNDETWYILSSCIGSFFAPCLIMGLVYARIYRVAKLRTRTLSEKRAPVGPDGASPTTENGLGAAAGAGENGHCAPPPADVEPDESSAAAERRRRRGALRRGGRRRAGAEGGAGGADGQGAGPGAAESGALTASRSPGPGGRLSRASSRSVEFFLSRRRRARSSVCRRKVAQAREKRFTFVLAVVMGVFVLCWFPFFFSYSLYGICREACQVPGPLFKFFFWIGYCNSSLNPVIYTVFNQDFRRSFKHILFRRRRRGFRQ
Voltage-gated potassium channel subunit beta-2 (Rattus norvegicus), sequence (P62483 whole entry, looked up): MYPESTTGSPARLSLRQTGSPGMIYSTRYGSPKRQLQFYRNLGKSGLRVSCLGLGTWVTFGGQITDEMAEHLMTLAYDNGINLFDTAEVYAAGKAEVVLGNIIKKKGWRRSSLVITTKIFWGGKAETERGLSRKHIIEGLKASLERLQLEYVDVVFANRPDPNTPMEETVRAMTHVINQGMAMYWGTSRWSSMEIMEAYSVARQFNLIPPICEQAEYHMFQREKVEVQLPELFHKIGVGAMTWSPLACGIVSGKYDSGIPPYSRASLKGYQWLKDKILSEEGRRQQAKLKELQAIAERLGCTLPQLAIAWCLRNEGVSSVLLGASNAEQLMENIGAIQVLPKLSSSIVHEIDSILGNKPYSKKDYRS

Row | Structure (SMILES) | cell count [1] | inhibition [1] | inhibition of aggregation [2] | nuclei count [2] | inhibition [3] | nuclei count [3] | fluorescence slope [4] | NADPH fluorescence slope [5] | slope [6] | inhibition [7] | inhibition [8]
1 | CCOc1cccc(/C(O)=C2/C(=O)C(=O)N(CCN3CCOCC3)C2c2cccnc2)c1 (stereo unspecified) | 733 | -1.1% (inactive) | -4.6% (inactive) | 104% | -18.1% (inactive) | 97.6% | -0.421 (inactive) | -5e-05 (inactive) | 0.00281 (inactive) | 14.8% (inactive) | 28.3% (inactive)
2 | Cc1ccc(-n2ncc3c(=O)n(CC(=O)NCc4ccco4)cnc32)cc1 | 473 | -7% (inactive) | 9.4% (inactive) | 110% | -72.1% (inactive) | 108% | -0.485 (inactive) | -0.000156 (inactive) | 0.00543 (inactive) | 21.7% (inactive) | 20.3% (inactive)
3 | CCOc1ccc(NC(=O)C(C)Sc2nnc(C)n2C)cc1 (stereo unspecified) | 574 | -9.5% (inactive) | 19.3% (inactive) | 74.5% | -33.5% (inactive) | 119% | -0.591 (inactive) | -1.5e-05 (inactive) | 0.00656 (inactive) | -2.49% (inactive) | 20.8% (inactive)
4 | COc1ccc(C(=O)N2CCCc3ccccc32)cc1 | 433 | 2.5% (inactive) | -1.4% (inactive) | 107% | 4.7% (inactive) | 110% | -0.519 (inactive) | -8e-05 (inactive) | 0.00477 (inactive) | 7.26% (inactive) | 5.78% (inactive)
5 | COCCNC(=O)C(c1ccc(O)cc1)N(Cc1ccco1)C(=O)CCC(=O)Nc1nccs1 (stereo unspecified) | 474 | 6.7% (inactive) | 0.1% (inactive) | 102% | -52.2% (inactive) | 116% | -0.499 (inactive) | 4.7e-06 (inactive) | 0.0061 (inactive) | -12.6% (inactive) | 14.7% (inactive)
6 | O=C(c1ccccc1Br)N1CCN(c2ccccc2)CC1 | 619 | 1.2% (inactive) | -1.6% (inactive) | 100% | -38.7% (inactive) | 123% | -0.488 (inactive) | -0.000203 (inactive) | 0.00488 (inactive) | 9.32% (inactive) | 14.8% (inactive)
7 | C=C(C)Cn1c(N2CC(C)CC(C)C2)nc2c1c(=O)[nH]c(=O)n2C (stereo unspecified) | 616 | -8% (inactive) | -2.3% (inactive) | 104% | -8.5% (inactive) | 108% | -0.421 (inactive) | -1.7e-05 (inactive) | 0.00499 (inactive) | 12.7% (inactive) | 41.2% (inactive)
8 | CC1=C(C(=O)Nc2ccccc2)C(c2ccccn2)n2nc(CCCO)nc2N1 (stereo unspecified) | 662 | 6.2% (inactive) | 13.8% (inactive) | 93.5% | -8.5% (inactive) | 116% | -0.532 (inactive) | -2.2e-05 (inactive) | 0.00679 (inactive) | 9.62% (inactive) | 29.7% (inactive)
9 | COc1ccc(S(=O)(=O)Nc2ccc3c(c2)OCO3)cc1Cl | 625 | 7% (inactive) | -18.4% (inactive) | 101% | -9.8% (inactive) | 101% | -0.392 (inactive) | -6.9e-05 (inactive) | 0.00299 (inactive) | 10.6% (inactive) | 12.9% (inactive)
10 | COc1ccc(C2CC(=O)C3=C(C2)Nc2ccccc2N(C(=O)C2CC2)C3c2cccnc2)cc1OC (stereo unspecified) | 683 | -10.9% (inactive) | -43.4% (inactive) | 87.2% | 0.8% (inactive) | 98.6% | -0.367 (inactive) | 7.5e-06 (inactive) | 0.00392 (inactive) | 10.6% (inactive) | 17.6% (inactive)
11 | CCOc1ccc(NC(=O)CN2C(=O)C3CCCN3C2=O)cc1 (stereo unspecified) | 551 | -13.7% (inactive) | -2.3% (inactive) | 102% | -48.6% (inactive) | 110% | -0.572 (inactive) | 1.4e-05 (inactive) | 0.00647 (inactive) | 3.2% (inactive) | 8.26% (inactive)
12 | O=C(COC(=O)C1CC1)c1c[nH]c2ccccc12 | 468 | 4.3% (inactive) | 3% (inactive) | 114% | -24.9% (inactive) | 103% | -0.587 (inactive) | -2.6e-05 (inactive) | 0.00646 (inactive) | -49.1% (inactive) | -96.8% (inactive)
13 | O=C(CSCc1cccs1)N1CCCC1 | 228 | 3.9% (inactive) | -13.9% (inactive) | 95% | 18.9% (inactive) | 87.8% | -0.528 (inactive) | -1.2e-05 (inactive) | 0.00575 (inactive) | -30.1% (inactive) | -81.3% (inactive)
14 | Cc1nc(N2CCC(C)CC2)c2c(C)c(C(=O)O)sc2n1 | 657 | -4.1% (inactive) | 31% (inactive) | 66.2% | -72.5% (inactive) | 103% | -0.303 (inactive) | 1.1e-05 (inactive) | 0.00417 (inactive) | 14% (inactive) | 23.3% (inactive)
15 | Cc1ccc(CCSCC(=O)O)cn1 | 174 | 4.9% (inactive) | 1.9% (inactive) | 90% | 10.4% (inactive) | 83.6% | -0.428 (inactive) | -1.1e-05 (inactive) | 0.00565 (inactive) | 4.3% (inactive) | 0.219% (inactive)
16 | Cc1ccc(C)c(NC(=O)c2ccc3c(c2)N(Cc2ccc(F)cc2)C(=O)CS3=O)c1 (stereo unspecified) | 622 | 6.2% (inactive) | -0.7% (inactive) | 105% | 3.5% (inactive) | 122% | -0.546 (inactive) | -2.3e-05 (inactive) | 0.00733 (inactive) | 4.49% (inactive) | 20.4% (inactive)
17 | CCCCCCC(C)n1[nH]c(=O)c2c(C)cc(=O)[nH]c21 (stereo unspecified) | 675 | 8.2% (inactive) | -12.3% (inactive) | 105% | -6.2% (inactive) | 91.9% | -0.61 (inactive) | -1.7e-05 (inactive) | 0.00325 (inactive) | 3.89% (inactive) | -2.25% (inactive)
18 | Cc1nn(CC(O)Cn2c3c(c4ccccc42)CCN(C)C3=O)c(C)c1Br (stereo unspecified) | 363 | -4.7% (inactive) | 10.5% (inactive) | 101% | 45.5% (inactive) | 75.2% | -0.427 (inactive) | -3e-05 (inactive) | 0.00532 (inactive) | 21.6% (inactive) | 21.9% (inactive)
19 | CCCc1cc(=O)oc2c(C)c3occ(C)c3cc12 | 486 | 2.1% (inactive) | -5.5% (inactive) | 99.6% | -11.9% (inactive) | 109% | -0.57 (inactive) | -4.7e-05 (inactive) | 0.00609 (inactive) | 2.73% (inactive) | 6.19% (inactive)
20 | CC(=O)c1ccc(NS(=O)(=O)c2ccccc2)cc1 | 554 | -4.8% (inactive) | 0.4% (inactive) | 62.8% | -59.1% (inactive) | 92.5% | -0.467 (inactive) | 3.9e-05 (inactive) | 0.00323 (inactive) | -17.2% (inactive) | 7.05% (inactive)
21 | C=CCn1c(SCc2ccc(C#N)cc2)nnc1-c1cccc(Cl)c1 | 397 | -11.3% (inactive) | 10.7% (inactive) | 95.4% | -62.4% (inactive) | 187% | -0.421 (inactive) | -4.1e-05 (inactive) | 0.00297 (inactive) | 11.7% (inactive) | 35.5% (inactive)
22 | Cc1ccc(C(=O)NC(Cc2c[nH]c3ccccc23)C(=O)O)o1 (stereo unspecified) | 507 | 4.3% (inactive) | -3.1% (inactive) | 110% | -25% (inactive) | 120% | -0.485 (inactive) | 5.1e-05 (inactive) | 0.0112 (active) | -7.86% (inactive) | 22.8% (inactive)
23 | CCN1CCN(C(=O)c2oc(=O)c3ccccc3c2-c2ccc(C)cc2)CC1 | 805 | -15.2% (inactive) | 8.7% (inactive) | 94.3% | -58.3% (inactive) | 121% | -0.49 (inactive) | -4.9e-05 (inactive) | 0.00617 (inactive) | 10.4% (inactive) | 27.7% (inactive)
24 | Cc1ccccc1-n1c(=O)cc(N2CCN(C(=O)c3ccco3)CC2)[nH]c1=O | 543 | 12.5% (inactive) | 6.9% (inactive) | 116% | -8.4% (inactive) | 99.7% | -0.598 (inactive) | 1.7e-05 (inactive) | 0.00562 (inactive) | 13.5% (inactive) | 12.4% (inactive)
25 | COc1ccc(CNc2nc(NCc3ccc(OC)cc3)n(S(C)(=O)=O)n2)cc1 | 292 | -0.9% (inactive) | 26% (inactive) | 86.3% | 47% (inactive) | 95.3% | -0.626 (inactive) | -1.8e-05 (inactive) | 0.00366 (inactive) | 2.7% (inactive) | -1.73% (inactive)
26 | O=C(Nc1ncc(Br)s1)C1CCCN1S(=O)(=O)c1cccc2cccnc12 (stereo unspecified) | 674 | 0.6% (inactive) | 39.7% (inactive) | 88.6% | -12.1% (inactive) | 105% | -0.583 (inactive) | -2.2e-05 (inactive) | 0.00689 (inactive) | 4.87% (inactive) | 36.5% (inactive)
